# “And” between values parts separate entries of the source, which are not always exact repeats. Identical values can stand only once. The source holds several records for some structures; these can differ, active in one and inactive in another. The source made the active and inactive calls. How the source made its calls: active means hit-call score of the fitted dose curve at least 0.9, where 1 is the maximum; inactive means score below 0.9.
# Read-out: Interleukin-8 (IL8), CXCL8 (gene 3576)
# Assay: BSK_SAg_IL8: BioMAP Diversity Plus: SAg Assay for Interleukin-8 (IL8) Biomarker Activity (AID 2283094)
# Conditions: primary human HUVEC with PBMC; actives raise or lower the signal
# In short: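 HUVEC/PBMC co-culture, 24 h post-dose; IL-8 by ELISA. Gain or loss of signal fitted bidirectionally vs DMSO baseline.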
Compound,outcome,AC50
CNC(=O)Oc1cccc(N=CN(C)C)c1,inactive,–
CCc1ccc(C(=O)NN(C(=O)c2cc(C)cc(C)c2)C(C)(C)C)cc1,–,11.3 µM (active)
CC(C)(C)C(O)C(Oc1ccc(Cl)cc1)n1cncn1 (stereo unspecified),inactive,10.6 µM (active)
CCC(C)(NC(=O)c1cc(Cl)c(C)c(Cl)c1)C(=O)CCl (stereo unspecified),–,5.75 µM (active)
COC(=O)c1ccccc1S(=O)(=O)NC(=O)Nc1nc(C)nc(OC)n1,inactive,–
COC(=O)c1ccccc1CS(=O)(=O)NC(=O)Nc1nc(OC)cc(OC)n1,inactive,–
O=C(O)COc1ccc(Cl)cc1Cl,inactive,–
CCC(C)(C)C(=O)OC1=C(c2ccc(Cl)cc2Cl)C(=O)OC12CCCCC2,–,4.73 µM (active)
CCN(CC)C(=O)SCc1ccc(Cl)cc1,inactive,–
COc1cc(OC)nc(NC(=O)NS(=O)(=O)c2cc(NC=O)ccc2C(=O)N(C)C)n1,inactive,–
O=C(O)C(F)(F)C(F)(F)C(F)(F)C(F)(F)C(F)(F)C(F)(F)C(F)(F)F,inactive,44.3 µM (active)
O=C(NC(=O)c1c(F)cccc1F)Nc1ccc(OC(F)(F)C(F)OC(F)(F)F)c(Cl)c1 (stereo unspecified),inactive,–
N#CN,inactive,–
Clc1ccccc1-c1nnc(-c2ccccc2Cl)nn1,inactive,–
CCOc1nc(NC)nc(NC(=O)NS(=O)(=O)c2ccccc2C(=O)OC)n1,inactive,–
COP(=S)(OC)Oc1ccc(SC)c(C)c1,inactive,–
[2H]C1([2H])[n+]2ccccc2-c2cccc[n+]2C1([2H])[2H],inactive,–
C#CCN1C(=O)COc2cc(F)c(N3C(=O)C4=C(CCCC4)C3=O)cc21,inactive,–
CC(C)OC(=O)Nc1cccc(Cl)c1,inactive,–
Oc1cc(Cl)ccc1Oc1ccc(Cl)cc1Cl,–,12.8 µM (active) [middle of 4 runs]
Cc1[nH]c(=O)n(C(C)(C)C)c(=O)c1Cl,–,9.86 µM (active)
CCS(=O)(=O)c1cccnc1S(=O)(=O)NC(=O)Nc1nc(OC)cc(OC)n1,inactive,–
ClC1C(Cl)C(Cl)C(Cl)C(Cl)C1Cl (stereo unspecified),inactive,–
Cc1cc(C)nc(NC(=O)NS(=O)(=O)c2ccccc2C(=O)OC2COC2)n1,inactive,–
CCC(C)Nc1c([N+](=O)[O-])cc(C(C)(C)C)cc1[N+](=O)[O-] (stereo unspecified),–,20 µM (active)
O=S(=O)(O)C(F)(F)C(F)(F)C(F)(F)C(F)(F)C(F)(F)C(F)(F)C(F)(F)C(F)(F)F,inactive,–

# Read-out: not listed separately
# Assay: BSK_SAg_Proliferation: Cell Proliferation Assessment in the BioMAP Diversity Plus: SAg Assay (AID 2283095);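 further: relative cell number as total protein by SRB absorbance in sub-confluent culture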
# Conditions: primary human HUVEC with PBMC
# In short: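 HUVEC/PBMC co-culture, 96-well. TCA-fixed (10%), 0.1% SRB stain, A560 at 96 h. Protein content used as viability readout; bidirectional fitting vs DMSO control.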
Compound,AC50,outcome
CNC(=O)Oc1cccc(N=CN(C)C)c1,17.9 µM (active),–
CCc1ccc(C(=O)NN(C(=O)c2cc(C)cc(C)c2)C(C)(C)C)cc1,17.7 µM (active),–
CC(C)(C)C(O)C(Oc1ccc(Cl)cc1)n1cncn1 (stereo unspecified),15 µM (active),inactive
CCC(C)(NC(=O)c1cc(Cl)c(C)c(Cl)c1)C(=O)CCl (stereo unspecified),1.92 µM (active),–
COC(=O)c1ccccc1S(=O)(=O)NC(=O)Nc1nc(C)nc(OC)n1,–,inactive
COC(=O)c1ccccc1CS(=O)(=O)NC(=O)Nc1nc(OC)cc(OC)n1,–,inactive
O=C(O)COc1ccc(Cl)cc1Cl,–,inactive
CCC(C)(C)C(=O)OC1=C(c2ccc(Cl)cc2Cl)C(=O)OC12CCCCC2,12.3 µM (active),–
CCN(CC)C(=O)SCc1ccc(Cl)cc1,–,inactive
COc1cc(OC)nc(NC(=O)NS(=O)(=O)c2cc(NC=O)ccc2C(=O)N(C)C)n1,–,inactive
O=C(O)C(F)(F)C(F)(F)C(F)(F)C(F)(F)C(F)(F)C(F)(F)C(F)(F)F,–,inactive
O=C(NC(=O)c1c(F)cccc1F)Nc1ccc(OC(F)(F)C(F)OC(F)(F)F)c(Cl)c1 (stereo unspecified),9.75 µM (active),–
N#CN,–,inactive
Clc1ccccc1-c1nnc(-c2ccccc2Cl)nn1,–,inactive
CCOc1nc(NC)nc(NC(=O)NS(=O)(=O)c2ccccc2C(=O)OC)n1,–,inactive
COP(=S)(OC)Oc1ccc(SC)c(C)c1,–,inactive
[2H]C1([2H])[n+]2ccccc2-c2cccc[n+]2C1([2H])[2H],–,inactive
C#CCN1C(=O)COc2cc(F)c(N3C(=O)C4=C(CCCC4)C3=O)cc21,–,inactive
CC(C)OC(=O)Nc1cccc(Cl)c1,–,inactive
Oc1cc(Cl)ccc1Oc1ccc(Cl)cc1Cl,8.46 µM (active) and 8.15 µM (active) and 6.76 µM (active),–
Cc1[nH]c(=O)n(C(C)(C)C)c(=O)c1Cl,16 µM (active),–
CCS(=O)(=O)c1cccnc1S(=O)(=O)NC(=O)Nc1nc(OC)cc(OC)n1,–,inactive
ClC1C(Cl)C(Cl)C(Cl)C(Cl)C1Cl (stereo unspecified),–,inactive
Cc1cc(C)nc(NC(=O)NS(=O)(=O)c2ccccc2C(=O)OC2COC2)n1,–,inactive
CCC(C)Nc1c([N+](=O)[O-])cc(C(C)(C)C)cc1[N+](=O)[O-] (stereo unspecified),29.6 µM (active),–
O=S(=O)(O)C(F)(F)C(F)(F)C(F)(F)C(F)(F)C(F)(F)C(F)(F)C(F)(F)C(F)(F)F,–,inactive

# Read-out: not listed separately
# Assay: BSK_SAg_SRB: Viability Assessment in the BioMAP Diversity Plus: SAg Assay (AID 2283096);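 further: cells read one day after compound addition; hits may be either gain or loss of signal compared with DMSO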
# Conditions: primary human HUVEC with PBMC
# In short: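 Compounds were added to a human vascular co-culture of umbilical vein endothelium and PBMC. After 24 h, parallel cultures were fixed with 10% TCA, stained with 0.1% sulforhodamine B and read at 560 nm. Gain or loss of signal was fitted relative to DMSO.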
Compound,outcome,AC50
CNC(=O)Oc1cccc(N=CN(C)C)c1,inactive,–
CCc1ccc(C(=O)NN(C(=O)c2cc(C)cc(C)c2)C(C)(C)C)cc1,inactive,–
CC(C)(C)C(O)C(Oc1ccc(Cl)cc1)n1cncn1 (stereo unspecified),inactive,–
CCC(C)(NC(=O)c1cc(Cl)c(C)c(Cl)c1)C(=O)CCl (stereo unspecified),–,23.6 µM (active)
COC(=O)c1ccccc1S(=O)(=O)NC(=O)Nc1nc(C)nc(OC)n1,inactive,–
COC(=O)c1ccccc1CS(=O)(=O)NC(=O)Nc1nc(OC)cc(OC)n1,inactive,–
O=C(O)COc1ccc(Cl)cc1Cl,inactive,–
CCC(C)(C)C(=O)OC1=C(c2ccc(Cl)cc2Cl)C(=O)OC12CCCCC2,–,32.8 µM (active)
CCN(CC)C(=O)SCc1ccc(Cl)cc1,inactive,–
COc1cc(OC)nc(NC(=O)NS(=O)(=O)c2cc(NC=O)ccc2C(=O)N(C)C)n1,inactive,–
O=C(O)C(F)(F)C(F)(F)C(F)(F)C(F)(F)C(F)(F)C(F)(F)C(F)(F)F,inactive,–
O=C(NC(=O)c1c(F)cccc1F)Nc1ccc(OC(F)(F)C(F)OC(F)(F)F)c(Cl)c1 (stereo unspecified),inactive,–
N#CN,inactive,–
Clc1ccccc1-c1nnc(-c2ccccc2Cl)nn1,inactive,–
CCOc1nc(NC)nc(NC(=O)NS(=O)(=O)c2ccccc2C(=O)OC)n1,inactive,–
COP(=S)(OC)Oc1ccc(SC)c(C)c1,inactive,–
[2H]C1([2H])[n+]2ccccc2-c2cccc[n+]2C1([2H])[2H],inactive,–
C#CCN1C(=O)COc2cc(F)c(N3C(=O)C4=C(CCCC4)C3=O)cc21,inactive,–
CC(C)OC(=O)Nc1cccc(Cl)c1,–,1.76 µM (active)
Oc1cc(Cl)ccc1Oc1ccc(Cl)cc1Cl,–,15.3 µM (active) and 22.3 µM (active) and 14.9 µM (active)
Cc1[nH]c(=O)n(C(C)(C)C)c(=O)c1Cl,inactive,–
CCS(=O)(=O)c1cccnc1S(=O)(=O)NC(=O)Nc1nc(OC)cc(OC)n1,inactive,–
ClC1C(Cl)C(Cl)C(Cl)C(Cl)C1Cl (stereo unspecified),inactive,–
Cc1cc(C)nc(NC(=O)NS(=O)(=O)c2ccccc2C(=O)OC2COC2)n1,inactive,–
CCC(C)Nc1c([N+](=O)[O-])cc(C(C)(C)C)cc1[N+](=O)[O-] (stereo unspecified),inactive,–
O=S(=O)(O)C(F)(F)C(F)(F)C(F)(F)C(F)(F)C(F)(F)C(F)(F)C(F)(F)C(F)(F)F,inactive,–
